The values that follow come from PubChem BioAssay (NCI).

Compounds without any hit were thinned out: in the full panel of roughly 83,000, 20% have a hit.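 Compound tested at a single concentration for 48 hours in 96-well plates; a percent growth value below 10 was scored as active.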 A number with no mark means an inactive call. Activity calls are given as the source filed them.

This experiment has as its system K-562 leukemia. The experiment can be described thus: NCI-60 one-dose screen, 48 h (100 = growth as untreated, 0 = no growth, -100 = all killed). Conditions: 10 µM unless noted.
In the case of `Cc1cccc(NC(=O)Nc2ccc(-c3ccc4c(c3)NC(=O)/C4=C\c3ccc[nH]3)cc2)c1`, the growth is 82.8%.

On to `Cc1cc2nc3c4cc(C=O)ccc4n(CCN(C)C)c3nc2cc1C`, for which the growth was 5.5% (active).

`c1ccc2c(-c3nccs3)c[nH]c2c1`: the growth is 99.2%.

Turning to `COc1cc(NC(C)CCCNC(=O)CCC(=O)NCCCNCCCCCCCCCCNCCCNC(=O)CCC(=O)NCCCC(C)Nc2cc(OC)cc3cccnc23)c2ncccc2c1` (stereo not drawn), the growth was 51.2% [8 µM].

As for `O=C1c2ccc3c4c(ccc(c24)C(=O)N1CCCNCc1ccccc1)C(=O)N(CCCNCc1ccccc1)C3=O`, the growth is -47.9% (active).

Consider `COc1ccc(CNCCN2C(=O)c3ccc4c5c(ccc(c35)C2=O)C(=O)N(CCNCc2ccc(OC)c(OC)c2OC)C4=O)c(OC)c1OC`, for which the growth is -10.8% (active).

Consider `CCN(CC)c1ccc(C(=O)c2ccccc2)cc1`, for which the growth is 95.2%.

With `COc1cc2c(c(O)c1Cl)C(=O)c1c(O)cc(C[C@H](C)O)cc1[C@H]2[C@H]1c2cc(C[C@H](C)O)cc(O)c2C(=O)c2c1cc(OC)c(Cl)c2O`, the growth is 11.7%.

Regarding `Nc1c(C(=O)Nc2cccc3cnccc23)sc2nc3c(cc12)C(=O)CCC3`, the growth is 46.3%.

`O=C(CCN1CCCC1)Nc1ccc2c(Nc3ccc(F)cc3)c3ccccc3nc2c1`: the growth is 0.179% (active).

Regarding `COc1cc2c(cc1OC)C(=O)/C(=C/c1cc(C)c(O)c(C)c1)S2`, the growth was 12%.

`CCCCCN1C=C/C(=C\C(=O)N(C)c2ccc(Oc3ccccc3)cc2)c2ccccc21`: the growth is 48.8%.

As to `C/C(=N\Nc1cc(C)nc2ccc(Br)cc12)c1ccc([N+](=O)[O-])cc1`, the growth is 11.3%.

For `N/C(=N\C(N)=N\c1nc2ccccc2s1)c1ccnc(Br)c1`, the growth is 14%.

On to `COc1cc(/C=N/NC(=O)c2cnn3c2NC(c2ccccc2)C3)ccc1Oc1ccccc1` (stereo not drawn), for which the growth was 16.8%.

Take `COc1cc(-c2n/c(=C\c3c(O)[nH]c4ccc(Cl)cc34)cc3c2=Nc2ccccc2-3)ccc1F`: the growth was 13.4%.

As for `c1ccc2c(-c3c[nH]c4ccccc34)c3c(cc2c1)[nH]c1ccccc13`, the growth is 25.1%.

Regarding `C=C(C)[C@@H]1CC[C@]2(CN)CC[C@]3(C)[C@H](CC[C@@H]4[C@@]5(C)CCCNC(C)(C)[C@@H]5CC[C@]43C)[C@@H]12`, the growth is -56.1% (active).

As for `CCOC(=O)/C(C#N)=C1/NNC(=Nc2cccnc2)S1`, the growth was 99.8%.

For `O=C1c2ccc3c4c(ccc(c24)C(=O)N1CCCNCc1ccccc1Cl)C(=O)N(CCCNCc1ccccc1Cl)C3=O`, the growth is -38.2% (active).

In the case of `CCN(CC)c1ccc(/C=N/NC(=O)CSc2nc3ccccc3c(=O)n2Cc2ccc(S(N)(=O)=O)cc2)c(O)c1`, the growth was 6.12% (active).

With `COc1cc(/C=C/c2cc(O)c(C(C)=O)c(O)c2)cc2c1O[C@]1(C)CC[C@@H](O)C(C)(C)[C@H]1C2`, the growth was 31.6%.

In the case of `O=C(CCN1CCCC1)Nc1ccc2c(NCCCc3ccccc3)c3ccccc3nc2c1`, the growth was -7.07% (active).

`CCSCC1CC(O)(c2ccccc2)CC(c2ccc(F)cc2)O1` (stereo not drawn): the growth was 11.9%.

Take `N/C(=N\C(N)=N\c1nc2ccccc2s1)c1cnccn1`: the growth is 17.1%.

As for `C#CCNC(=O)[C@]1(C)CC[C@]2(C)CC[C@@H]3C(=CC[C@H]4[C@@]3(C)CC[C@H]3C(C)(C)C(=O)CC[C@]43C)[C@@H]2C1`, the growth was 63.7%.

Regarding `CCc1ccc(CNc2ccc(N3CCOCC3)c(C(=O)O)c2)cc1`, the growth is 111%.

On to `COc1ccc(/C=N/NC(=O)c2cnn3c2NC(c2ccccc2)C3)cc1OC` (stereo not drawn), for which the growth was 24.1%.

On to `N#CC1=C(/N=C/c2ccccc2)Oc2c(ccc3ccccc23)C1c1ccc([N+](=O)[O-])cc1` (stereo not drawn), for which the growth is 90.7%.

In the case of `O=C(Cc1ccccc1)NNc1nc(Cl)nc(N2CCN(C(c3ccccc3)c3ccccc3)CC2)n1`, the growth was 9.78% (active).

Regarding `COC(=O)C1=C(C(=O)ON)[C@@H]2C=C[C@@]1([C@@H](Cc1ccccc1)Nc1ccccc1)O2`, the growth was -9.92% (active).

In the case of `CCCOC(=O)N[C@H]1CCc2c(Cl)c(OC)c(OC)c(OC)c2-c2ccc(SC)c(=O)cc21`, the growth is 9.67% (active).

In the case of `CCN(CC)CCCC(C)Nc1cc(O)cc2cccnc12` (stereo not drawn), the growth is 87.4%.

With `O=C1c2ccc3c4c(ccc(c24)C(=O)N1CCCNCc1ccccc1F)C(=O)N(CCCNCc1ccccc1F)C3=O`, the growth was -28.2% (active).

With `CC1=CCC(OC(=O)C(C)(O)CCC(O)(C(=O)OC2(C)C=CC(O)(C(C)C)CC2)C(C)C)(C(C)C)CC1` (stereo not drawn), the growth is 105%.

Consider `CCCCCCNC(=O)Nc1ccc2cc3ccc(NC(=O)NCCCCCC)cc3nc2c1`, for which the growth is -29.6% (active).

Take `C[C@H]1[C@H](C)CC[C@]2(C(=O)NCC#CCN3CCN(C)CC3)CC[C@]3(C)C(=CC[C@@H]4[C@@]5(C)Cc6c([nH]c7ccccc67)C(C)(C)[C@@H]5CC[C@]43C)[C@H]12`: the growth is 1.37% (active).

Take `O=C(/C=C(/C=C/c1coc2ccccc12)OB(F)F)/C=C/c1coc2ccccc12`: the growth is 72%.
